In ChEMBL document CHEMBL4513216, “Probing the Open Global Health Chemical Diversity Library for Multistage-Active Starting Points for Next-Generation Antimalarials” (ACS Infect Dis, 2020):
Hit rate of the full screen: of about 68,000 compounds, about 2,700 (4%) showed an effect of 50% or more. This is one part of a sample in which strong results are shown more often than they occur.

Each compound was assayed on Plasmodium berghei (assay: Screen against P. berghei liver stage (PbLuc), transformed with Luciferase, at 2uM). Conditions: tested at 2 uM.
Type: functional, HepG2
`CCOC(=O)C1CCCN(c2ccc(-c3nc(C)no3)cn2)C1` (centres undefined) was tested, and the INHIBITION was -9.62%.
Compound `CCS(=O)(=O)Nc1ccc2[nH]c(C3CCC3)nc2c1` has an INHIBITION of 74.44%.
`CS(=O)(=O)CCC(=O)Nc1ccsc1` gave an INHIBITION of 10.22%.
With `Cc1ccc(C)c(OC(C)C(=O)NCc2cccnc2)c1` (centres undefined) the INHIBITION was 50.98%.
Work on `CN(C)CC(=O)N1CC2(CCN(S(=O)(=O)c3ccccc3)C2)C1` yielded an INHIBITION of 39.51%.
For `COC(=O)[C@H](C)NC(=O)Cc1c(C)nc2c(c1C)c(=O)[nH]n2C`, the INHIBITION was -7.03%.
`COc1cc2c(cc1-c1nc3c(cnn3C(C)C(C)C)[nH]1)OCO2` (centres undefined) was tested, and the INHIBITION was 7.67%.
Work on `CCS(=O)(=O)c1ccc(N2CCC(N)CC2)cc1` yielded an INHIBITION of 67.9%.
In the case of `COc1ccc2c(OCC(=O)NCC(F)(F)F)ccnc2c1`, the INHIBITION is reported as -26.08%.
`CCc1noc(C)c1C(=O)N1C[C@H](NS(C)(=O)=O)[C@@H](C2CC2)C1` showed an INHIBITION of 5.47%.
In the case of `Cc1nc2cc(O)nn2c(C)c1CCC(=O)NCCCC(C)C`, the INHIBITION is reported as 37.68%.
In the case of `O=C(NCc1ccoc1)Nc1cc(C(F)(F)F)c[nH]c1=O`, the INHIBITION is reported as -7.02%.
`O=C(NCCc1ccncc1)C1CCN(Cc2ccco2)CC1` gave an INHIBITION of -0.55%.
Work on `COCCC(C)NS(=O)(=O)c1ccc(C)c(N(C)C)c1` (centres undefined) yielded an INHIBITION of 52.6%.
`CCN(C)S(=O)(=O)N(CC)Cc1cccc(-c2ccncc2)c1` gave an INHIBITION of 21.24%.
`CC(C)Nc1cccc(CC2CCN(C)C2)n1` (centres undefined) showed an INHIBITION of -5.42%.
`Cn1cccc1CN(C(=O)Cc1cccs1)C1CC1` showed an INHIBITION of 51.96%.
In the case of `Cc1ncc(C(=O)N2CCCC(n3nc(C)nc3C)C2)c(C(C)C)n1` (centres undefined), the INHIBITION is reported as 24.02%.
`Cc1nc(C)c(CN2CCOC[C@H](Oc3ccc(S(C)(=O)=O)cc3)C2)s1` was tested, and the INHIBITION was -40.15%.
`CS(=O)(=O)N1CCCC(Cc2ccnc(Nc3ccccn3)c2)C1` (centres undefined) gave an INHIBITION of 3.38%.
For `O=S1(=O)CCCN1Cc1coc(-c2cccs2)n1`, the INHIBITION was 21.33%.
`CC(NCC1CCN(CCO)CC1)c1cccnc1` (centres undefined) was tested, and the INHIBITION was -4.09%.
Compound `CO[C@@H]1CC[C@@H](NC(=O)c2ccc(OCCN3CCCC3)cc2)[C@H]1O` has an INHIBITION of -1.51%.
With `CC(NCc1cccs1)c1ccc(OCc2nccn2C)cc1` (centres undefined) the INHIBITION was 63.46%.
Compound `Cc1ccccc1CNc1ccccc1OCC(=O)N1CCOCC1` has an INHIBITION of -64.94%.
Compound `CC(=O)NCC(=O)N1CCCC1c1ccc(CN2CCOCC2)cn1` (centres undefined) has an INHIBITION of 26.22%.
Compound `Cc1cc(C)c(CCNC(=O)CN2CCCN(C(N)=O)CC2)c(C)c1` has an INHIBITION of 66.74%.
With `CCC(C)(C)NC(=O)CN(Cc1cccc(O)c1)C1CCC(O)CC1` (centres undefined) the INHIBITION was 6.85%.
`Cc1nn(C)c(C)c1Cc1nc(N(C)C)no1` showed an INHIBITION of 20.71%.
`CSc1cccc(CN(C)C(=O)Nc2nc(C)n(C)n2)c1` showed an INHIBITION of 4.12%.
With `CCNC(=O)C1CCN(Cc2ccccc2OCC(F)(F)F)CC1` the INHIBITION was 8.59%.
`O=C(OC1CCC1)c1ncccc1C(F)(F)F` gave an INHIBITION of 46.63%.
Work on `Cc1cc(NC(=O)C(C)Nc2cccc(COCc3ccco3)c2)on1` (centres undefined) yielded an INHIBITION of 55.52%.
Compound `COc1ccc(OC)c(CCNc2ncc(S(N)(=O)=O)s2)c1` has an INHIBITION of -0.95%.
`COc1ccc(CN2CCN(Cc3nccn3C)C(C)C2)cc1F` (centres undefined) gave an INHIBITION of -13.34%.
`Cc1ccc(N(C)Cc2nnnn2C2CC2)c(C)c1` showed an INHIBITION of -11.28%.
Compound `Cn1ccnc1-c1cn(CCCc2csc(N)n2)nn1` has an INHIBITION of -21.39%.
`CC(C)CN1C[C@@H]2C(=O)NC3(CCN(C(=O)c4cccnc4)CC3)[C@@H]2C1` showed an INHIBITION of 14.47%.
`CC(Cn1ccnc1)NC(=O)NCc1cccnc1OC1CCCC1` (centres undefined) showed an INHIBITION of 8.42%.
`Cc1cccc2c1ccn2CC(=O)NC[C@@H]1CCCN2CCCC[C@H]12` was tested, and the INHIBITION was -7.52%.
`Cc1c(Br)cccc1C(=O)NCC1CCNCC1` showed an INHIBITION of 5%.
`Cc1ccc(Oc2ncccc2C(=O)O)c(C)c1` was tested, and the INHIBITION was 50.61%.
`O=C(NCc1cn2cccnc2n1)C1CC(=O)N(Cc2ccccn2)C1` (centres undefined) was tested, and the INHIBITION was 56.79%.
Work on `O=C(CN1CCCc2sccc2C1=O)NC1CCc2nccn2C1` (centres undefined) yielded an INHIBITION of -4.89%.
`Cc1nnc(CN2CCCC2c2ccc(Cl)c(Cl)c2)o1` (centres undefined) gave an INHIBITION of -107.58%.
With `O=C(c1nn(-c2ccccc2F)cc1O)N1CCCCC1` the INHIBITION was -10.64%.
With `O=C(NCCS(=O)(=O)N1CCN(c2ncccn2)CC1)c1ccccc1` the INHIBITION was 30.62%.
Compound `Cc1cnc2c(S(=O)(=O)NCC3CCN(C4CC4)C3)cccc2c1` (centres undefined) has an INHIBITION of 51.21%.
With `CCS(=O)(=O)N1CCC2(CC1)CN(c1cncnc1)C(=O)CO2` the INHIBITION was -28.81%.
Compound `Cn1cc(C2CCCN2C(=O)CCCOCc2ccccc2)cn1` (centres undefined) has an INHIBITION of -3.9%.
For `Cc1cccc(C(=O)NCc2ccnc(N(C)C)c2)n1`, the INHIBITION was -11.1%.
`Cc1ncsc1CCN(C)C(=O)CN1CC2(CCCC2)CC1=O` was tested, and the INHIBITION was 52.3%.
For `CCc1nc(C2CCCN(C(=O)c3ccc(Cl)cc3)C2)no1` (centres undefined), the INHIBITION was 9.82%.
In the case of `CC(C)c1nccn1C1CCCN(C(=O)c2ccc3nncn3c2)C1` (centres undefined), the INHIBITION is reported as 72.31%.
Compound `Cc1nn(C)c(N(C)C)c1CNCc1cccc(CN(C)C(C)C)c1` has an INHIBITION of 44.39%.
In the case of `CC(C)(O)CN1CCN(C(=O)c2sccc2C#N)CC1`, the INHIBITION is reported as -29.69%.
`CC(C)[C@@H]1CN(CC(=O)NCc2ccco2)C[C@H]1NS(=O)(=O)N(C)C` was tested, and the INHIBITION was -30.53%.
`Cc1nn(-c2ccccc2)c(C)c1CN1CCNCC1` gave an INHIBITION of 1.79%.
Compound `COc1ccc2c(C)nc(N3CCN([C@H]4CCCC[C@@H]4O)CC3)nc2c1` has an INHIBITION of -104.21%.
Work on `CC(C)(C)c1nnc(CN2CCOC(Cn3cccn3)C2)o1` (centres undefined) yielded an INHIBITION of 11.18%.
`Cn1ccc(NC(=O)Cc2cccc(F)c2)n1` showed an INHIBITION of 19.89%.
Compound `CC(C)OCc1cccc(CNc2cnn(C)c(=O)c2Cl)c1` has an INHIBITION of 4.18%.
Compound `CC(=O)c1c(F)cccc1NCC(O)C(C)(C)C` (centres undefined) has an INHIBITION of 53.44%.
Compound `c1cncc(COCC2CNCc3nccn3C2)c1` (centres undefined) has an INHIBITION of 38.49%.
`COc1cccc([C@H]2CN(C(=O)c3ccccc3)[C@@H]3CCCN[C@H]23)c1` was tested, and the INHIBITION was 34.48%.
`CN1CCOC(CNCc2cnc(C(C)(C)C)s2)C1` (centres undefined) gave an INHIBITION of 11.01%.
With `CS(=O)(=O)c1cc(Cl)cnc1C1CCN(C(=O)C2CCOCC2)CC1` the INHIBITION was -33.32%.
With `Cc1cn[nH]c1C1COCCN1C(=O)c1ccc2[nH]nnc2c1` (centres undefined) the INHIBITION was 37.33%.
With `CC(=O)Nc1cc(C2CC2)nn1-c1nc(C)c(C)c(=O)[nH]1` the INHIBITION was -8.91%.
`O=C(NCCCO)Nc1cccc(Cl)c1F` was tested, and the INHIBITION was -5.28%.
Work on `Cc1ccn2ncc(C(=O)N3CCCC(n4ccnc4C)C3)c2n1` (centres undefined) yielded an INHIBITION of 56.02%.
With `CN(C)C(=O)CN1C[C@H]2CN(Cc3cccc(F)c3)C(=O)[C@H]2C1` the INHIBITION was 53.98%.
Compound `O=C(COc1coc(CN2CCCCC2)cc1=O)Nc1ccccc1Cl` has an INHIBITION of -46.67%.
For `COc1cc2c(nn1)CCN(Cc1noc(-c3ccccc3)n1)C2`, the INHIBITION was 0.12%.
